Where “and” joins values, the source holds several entries; their conditions need not be identical. Identical values can stand only once. Records with an inconclusive call do not appear. Some structures have more than one record in an assay (separate samples or runs), and their calls can disagree. Calls of active or inactive are those of the source. Unless noted, the call rests on the fitted dose curve; in most records, active means well fitted curve in the direction sought with a large enough effect in the repeat runs; inconclusive means weak or mixed curves; inactive means no such curve, though single readings can be large; an effect the other way counts as inactive or inconclusive.
How the values were obtained:
[1] = qHTS assay to identify small molecule agonists of the vitamin D receptor (VDR) signaling pathway - cell viability counter screen (AID 743224); further: nearly all actives have a fitted effect of over 50% in size; further: potency means the concentration at half of the fitted maximal effect
In short: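 CellTiter-Glo viability readout on VDR-bla cells, measured after 16 h of compound treatment at 37C in the same wells.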

[2] = qHTS assay to identify small molecule agonists of the NFkB signaling pathway (AID 1159509; active means well fitted curve in the direction sought with a large enough effect in the signal ratio in the repeat runs, not every such curve was filed as active; the % refers to the signal ratio; further: series mostly up to about 61 µM; on the % scale 0 is the no-effect control and ±100 the full control effect)
In short: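 Readout: FRET fluorescence, 405 nm excitation, 460/530 nm emission; beta-lactamase expression disrupts FRET. Cells: ME-180 stably carrying NF-kB-driven bla reporter. Compound exposure 5 hr, 37 C, 5% CO2.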

[3] = qHTS assay to identify small molecule antagonists of the retinoid-related orphan receptor gamma (ROR-gamma) signaling pathway - cell viability counter screen (AID 1159520); further: nearly all actives have a fitted effect of over 50% in size; further: potency means the concentration at half of the fitted maximal effect
In short: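 Cytotoxicity was read from cellular ATP (CellTiter-Glo luminescence) after 16 hr at 37 C with 1 uM doxycycline induction. The inducer was added 2 hr after compound transfer to Tet-on ROR gamma CHO cells.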

[4] = qHTS assay to identify small molecule agonists of the AP-1 signaling pathway - cell viability counter screen (AID 1159525; calls by dose curve; further: nearly all actives have a fitted effect of over 55% in size)
In short: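 Intracellular ATP by Cell Titer Glo luminescence (30 min, RT) in the same ME-180 AP-1-bla wells after the 5 h compound exposure at 37 °C. Normalised to tetra n-octyl ammonium bromide and DMSO controls.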

[5] = qHTS assay to identify small molecule agonists of the RXR signaling pathway - cell viability counter screen (AID 1159529); further: nearly all actives have a fitted effect of over 50% in size; further: potency means the concentration at half of the fitted maximal effect
In short: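 Counter screen: CellTiter-Glo luminescence. Cells: RXR-alpha-UAS-bla HEK 293T. Medium: 2% charcoal-stripped FBS. Treatment: 16 h, 37 C. Reagent incubation: 30 min, RT.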

[6] = qHTS assay to identify small molecule antagonists of the retinoic acid receptor (RAR) signaling pathway (AID 1159552; further: nearly all actives have a fitted effect of over 50% in size; further: potency means the concentration at half of the fitted maximal effect)
In short: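 Antagonism of retinol-induced RARE reporter activity was measured in C3RL4 cells. Exposure to compounds and 1 uM final retinol lasted 6 hr at 37 C, with luminescence as endpoint.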

[7] = qHTS assay to identify small molecule agonists of the retinoic acid receptor (RAR) signaling pathway (AID 1159553); further: potency means the concentration at half of the fitted maximal effect
In short: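 In this cell-based screen, 1,000 C3RL4 cells per well were cultured overnight, dosed with test chemicals in DMSO for 6 hr, and assessed for RARE luciferase luminescence.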

[8] = qHTS assay to identify small molecule antagonists of the vitamin D receptor (VDR) signaling pathway - cell viability counter screen (AID 743225); further: nearly all actives have a fitted effect of over 50% in size; further: potency means the concentration at half of the fitted maximal effect
In short: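 Same-well multiplex: following 16 h treatment of HEK 293T cells carrying a UAS-driven beta-lactamase reporter with compound and agonist (3 nM final), and a 2 h FRET substrate step, CellTiter-Glo was added and luminescence read after 30 min.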

[9] = qHTS assay to identify small molecule agonists of the NFkB signaling pathway - cell viability counter screen (AID 1159515; calls by dose curve; further: series mostly up to about 61 µM; on the % scale 0 is the no-effect control and ±100 the full control effect; nearly all actives have a fitted effect of over 55% in size)
In short: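 Tox21 library compounds were tested for cytotoxicity against NFkB-bla ME-180 cells during a 5 hr exposure at 37 C. CellTiter-Glo luminescence served as the viability read-out.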

[10] = qHTS assay to identify small molecule agonists of the endoplasmic reticulum stress response signaling pathway (AID 1159516; active means well fitted activation curve with a large enough effect in the signal ratio in the repeat runs, not every such curve was filed as active; the % refers to the signal ratio; further: on the % scale 0 is the no-effect control and ±100 the full control effect)
In short: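 Fluorescence at 460 and 530 nm (405 nm excitation) reports beta-lactamase from an ER stress response element in HeLa cells treated 5 hr at 37 C.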

[11] = qHTS assay to identify small molecule agonists of the endoplasmic reticulum stress response signaling pathway - cell viability counter screen (AID 1159517; calls by dose curve)
In short: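 After overnight attachment, ESRE-bla HeLa cells were treated with Tox21 library compounds for 5 hr. CellTiter-Glo luminescence, read 30 min post-addition at room temperature, reported viability.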

[12] = biological target: Nuclear receptor ROR-gamma (Homo sapiens) (UniProt P51449); assay: qHTS assay to identify small molecule antagonists of the retinoid-related orphan receptor gamma (ROR-gamma) signaling pathway (AID 1159521; further: nearly all actives have a fitted effect of over 50% in size; further: potency means the concentration at half of the fitted maximal effect)
In short: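 Inducible-expression reporter assay: doxycycline (1 uM final) switched on RORγ in CHO cells bearing a ROR response element-luciferase construct, with test compounds present from 2 h beforehand. Decreased luminescence after 16 h defined antagonist activity.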

[13] = qHTS assay to identify small molecule agonists of the AP-1 signaling pathway (AID 1159526; calls by dose curve; further: on the % scale 0 is the no-effect control and ±100 the full control effect)
[14] = biological target: Retinoic acid receptor RXR-alpha (Homo sapiens) (UniProt P19793); assay: qHTS assay to identify small molecule agonists of the RXR signaling pathway (AID 1159527; calls by dose curve; further: nearly all actives have a fitted effect of over 35% in size; further: potency means the concentration at half of the fitted maximal effect)
Chain of Retinoic acid receptor RXR-alpha (Homo sapiens) (P19793 whole entry, looked up): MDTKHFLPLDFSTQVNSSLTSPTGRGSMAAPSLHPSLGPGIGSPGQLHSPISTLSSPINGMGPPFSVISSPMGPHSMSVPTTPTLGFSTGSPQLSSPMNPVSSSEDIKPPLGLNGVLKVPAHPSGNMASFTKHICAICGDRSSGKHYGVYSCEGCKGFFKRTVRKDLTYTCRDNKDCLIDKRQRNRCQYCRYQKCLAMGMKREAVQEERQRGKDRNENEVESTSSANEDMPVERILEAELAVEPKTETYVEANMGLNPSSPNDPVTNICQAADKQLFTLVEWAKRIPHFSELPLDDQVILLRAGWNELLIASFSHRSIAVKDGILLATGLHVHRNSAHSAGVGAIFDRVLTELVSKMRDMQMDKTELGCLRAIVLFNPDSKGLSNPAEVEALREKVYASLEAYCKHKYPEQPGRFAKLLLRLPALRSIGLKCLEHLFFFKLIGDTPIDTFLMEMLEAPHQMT
In short: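 Compounds in DMSO were added to RXR-alpha-UAS-bla HEK 293T cells kept in 2% charcoal-stripped serum, and incubated 16 hr at 37 C with 5% CO2. Reporter signal came from a 2 hr B/G FRET substrate step.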

[15] = qHTS assay to identify small molecule antagonists of the retinoid acid receptor (RAR) signaling pathway - cell viability counter screen (AID 1159551); further: nearly all actives have a fitted effect of over 35% in size; further: potency means the concentration at half of the fitted maximal effect
In short: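 In this counter screen, the RARE-luciferase line C3RL4 was exposed for 6 h at 37 C and 5% CO2 to compounds with retinol at 1 uM final. Cellular ATP, read by luminescence, served as the viability measure.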

[16] = qHTS assay to identify small molecule antagonists of the estrogen related receptor (ERR) signaling pathway - cell viability counter screen (AID 1224818); further: series mostly up to about 46 µM; on the % scale 0 is the no-effect control and ±100 the full control effect
In short: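 Viability of ERR cells, CellTiter-Fluor fluorescence; 17.5 h compound exposure at 37 C, DMSO vehicle; 30 min reagent incubation at 37 C/5% CO2.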

[17] = qHTS assay to identify small molecule antagonists of the estrogen related receptor signaling pathway with the pleiotropic PPARgamma coactivator (PGC) cell viability counter screen (AID 1224822)
In short: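 17.5 h compound treatment of PGC/ERR cells at 37 C; readout CellTiter-Fluor fluorescence; run alongside the PGC/ERR antagonist screen to flag cytotoxic compounds.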

[18] = qHTS assay to identify small molecule antagonists of the estrogen related receptor (ERR) signaling pathway (AID 1224819; further: nearly all actives have a fitted effect of over 50% in size; further: potency means the concentration at half of the fitted maximal effect)
In short: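 Seed ERR cells 2,000/well; rest 6 h at 37 C/5% CO2; pin compounds in DMSO; incubate 18 h at 37 C; add One-Glo; wait 30 min at room temperature; measure luminescence.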

[19] = qHTS assay to identify small molecule agonists of the estrogen related receptor (ERR) signaling pathway (AID 1224820); further: on the % scale 0 is the no-effect control and ±100 the full control effect
In short: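 Luminescence readout (One-Glo, 30 min RT) from NTP-supplied ERR cell line exposed to compounds for 18 h at 37 C. Cells seeded 2,000 per well and pre-incubated 6 h before pin-tool compound transfer.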

[20] = system: estrogen-related receptor alpha (ERRalpha) with PGC-1alpha coactivator, human; assay: qHTS assay to identify small molecule antagonists of the estrogen related receptor signaling pathway with the pleiotropic PPARgamma coactivator (PGC) (AID 1224821; calls by dose curve)
In short: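 PGC/ERR reporter cells; 6 h pre-incubation 37 C/5% CO2; pin-tool compound in DMSO, 18 h 37 C; One-Glo added, 30 min RT; luminescence read. qHTS antagonist mode.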

O=CC(=O)c1ccccc1
inactive: Potency [1] | outcome [2] | Potency [3] | Potency [4] | Potency [5] | Potency [6] | Potency [7]

O=C1NC(=O)C(c2ccccc2)(c2ccccc2)N1
inactive: Potency [1] | Potency [8] | Potency [9] | Potency [10] | Potency [11] | Potency [3] | Potency [12] | Potency [4] | Potency [13] | Potency [14] | Potency [5] | Potency [15] | outcome [16] | Potency [17]

CC(C)C(=O)Nc1ccc([N+](=O)[O-])c(C(F)(F)F)c1
inactive: Potency [9] | Potency [10] | Potency [11] | Potency [3] | Potency [4] | Potency [13] | Potency [14] | Potency [5] | Potency [15] | Potency [6] | Potency [7] | outcome [16] | outcome [19] | Potency [17]
active: Potency [12] 28.1 µM and 10.9 µM and 33.5 µM | Potency [18] 22.8 µM

COc1ccc(OC(F)(F)F)cc1CN[C@H]1CCCN[C@H]1c1ccccc1
active: Potency [8] 49 µM
inactive: outcome [2] | Potency [11] | Potency [3] | Potency [15]

Cc1c(C(=O)O)c(O)cc2c1C(=O)c1c(O)c([C@@H]3O[C@H](CO)[C@@H](O)[C@H](O)[C@H]3O)c(O)c(O)c1C2=O
inactive: Potency [9] | Potency [10] | Potency [11] | Potency [3] | Potency [12] | Potency [4] | Potency [13] | Potency [14] | Potency [5] | Potency [6] | Potency [7]
active: Potency [15] 33.5 µM and 48.6 µM

CN[C@H]1CC[C@@H](c2ccc(Cl)c(Cl)c2)c2ccccc21
active: Potency [6] 26.6 µM
inactive: outcome [2] | Potency [3] | Potency [12] | Potency [4] | Potency [15] | outcome [16] | Potency [18] | outcome [19] | outcome [20] | Potency [17]

CCN(Cc1c(F)cccc1Cl)c1c([N+](=O)[O-])cc(C(F)(F)F)cc1[N+](=O)[O-]
active: Potency [5] 9.77 µM
inactive: outcome [2] | Potency [3] | Potency [12] | Potency [15] | Potency [7]

C=C1CC[C@H](O)C/C1=C\C=C1/CCC[C@]2(C)[C@@H]([C@H](C)CCCC(C)C)CC[C@@H]12
active: Potency [3] 60.6 µM | Potency [5] 24.3 µM
inactive: outcome [2] | Potency [4] | Potency [15] | Potency [6]

COc1ccc(C(Cl)=C(c2ccc(OC)cc2)c2ccc(OC)cc2)cc1
inactive: Potency [8] | Potency [9] | Potency [10] | Potency [11] | Potency [3] | Potency [4] | Potency [13] | Potency [14] | Potency [5] | Potency [15] | Potency [6] | Potency [7]
active: Potency [12] 19.2 µM

COc1cccc(O)c1O
inactive: Potency [8] | outcome [2] | Potency [11] | Potency [4] | Potency [14] | Potency [5] | Potency [15]
active: Potency [1] 57.1 µM | Potency [12] 63.5 µM | Potency [6] 56.6 µM

CS(=O)(=O)OCCCCOS(C)(=O)=O
inactive and 17.4 µM (active): Potency [14]
inactive: Potency [8] | Potency [9] | Potency [10] | Potency [11] | Potency [3] | Potency [12] | Potency [4] | Potency [13] | Potency [5] | Potency [15] | Potency [6] | Potency [7]

NC(CO)(CO)CO
inactive: Potency [8] | Potency [9] | Potency [10] | Potency [11] | Potency [3] | Potency [12] | Potency [4] | Potency [13] | Potency [14] | Potency [5] | Potency [15] | Potency [6] | Potency [7]

Nc1ccc2c(c1)CN1C(=O)c3ccccc3C1=N2
active: Potency [15] 14.6 µM | Potency [7] 0.366 µM
inactive: outcome [2] | Potency [11] | activity change, negative = inhibition [12] -8.87% [at 19 µM] | activation [13] -1.9% [at 15.8 µM] | activity, negative = inhibition [6] -41% [at 19 µM]

F[B-](F)(F)F
inactive and 49.2 µM (active): Potency [12]
inactive: Potency [1] | Potency [9] | Potency [10] | Potency [11] | Potency [3] | Potency [4] | Potency [13] | Potency [14] | Potency [5] | Potency [15]

CN1CCC[C@H]1c1cccnc1
inactive: Potency [1] | Potency [9] | Potency [10] | Potency [11] | Potency [3] | Potency [12] | Potency [4] | Potency [13] | Potency [14] | Potency [5] | Potency [15]

O=S1(=O)OC(c2ccc(O)cc2)(c2ccc(O)cc2)c2ccccc21
inactive: Potency [9] | Potency [10] | Potency [11] | Potency [3] | Potency [12] | Potency [4] | Potency [13] | Potency [14] | Potency [5] | Potency [15] | Potency [6] | Potency [7]

O=C(Nc1ncc([N+](=O)[O-])s1)c1cccs1
active: Potency [3] 13.3 µM | Potency [5] 6.01 µM | Potency [15] 23.7 µM | Potency [7] 1.06 µM
inactive: outcome [2] | Potency [12] | Potency [6]

NS(=O)(=O)c1cc2c(cc1Cl)NCNS2(=O)=O
inactive: Potency [8] | Potency [9] | Potency [10] | Potency [11] | Potency [3] | Potency [12] | Potency [4] | Potency [13] | Potency [14] | Potency [5] | Potency [15] | outcome [16] | Potency [18] | outcome [19] | outcome [20] | Potency [17]

Cc1cn([C@H]2C=C[C@@H](CO)O2)c(=O)[nH]c1=O
inactive and 17.4 µM (active): Potency [14]
inactive: Potency [1] | Potency [9] | Potency [10] | Potency [11] | Potency [3] | Potency [12] | Potency [4] | Potency [13] | Potency [5] | Potency [15] | outcome [16] | Potency [17]

— PubChem BioAssay (Tox21)
